An excerpt weighted towards active compounds, which were near 10% of everything screened.
FLuc inh: Firefly luciferase inhibition profiling of diverse chemical library using quantitative high-throughput screening; Potency, µM (titrated, usually from 115 µM), usual class: inhibitors; purified P. pyralis luciferase, luminescence, biochemical; hit rate 2.5% among 76,000; AID 1347043, 2019; Luciferin 4-monooxygenase (Photinus pyralis), P08659; also: nearly all actives have a fitted effect of over 65% in size
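Purified 10nM P. pyralis luciferase with 10uM D-luciferin and 10uM ATP in 50mM Tris acetate pH 7.5, 10mM Mg acetate, 0.01% Tween-20, 0.05% BSA. qHTS titration; luminescence read by CCD imager.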
hNpr1 antagonist: Natriuretic polypeptide receptor (hNpr1) antagonism - Primary qHTS; Potency, µM (highest dose often 46.3 µM), for inactives: at the highest dose activity change, negative = inhibition, usual class: inhibitors; hit rate 1.6% among 76,000; Atrial natriuretic peptide receptor 1 (Homo sapiens), P16066; HEK293 hNpr1 GloSensor cGMP, ANP-stimulated luminescence; calls by dose curve; also: nearly all actives have a fitted effect of over 60% in size
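Compound pre-incubated 30 min at room temperature on GloSensor-loaded HEK293 cells stably carrying hNpr1 and the pGS-40F cGMP biosensor. Stimulation uses hNppA at 0.1 nM final; luminescence is taken at baseline and 20 min post-agonist.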
GPT2 inh: Primary qHTS assay for inhibitors of Glutamate pyruvate transaminase 2 (GPT2); Recombinant GPT2, coupled pyruvate oxidase/HRP Amplex Red fluorescence; hit rate 0.25% among 100,000; Potency, µM (highest dose often 57.7 µM), inactives show top-dose activity change, negative = inhibition, usual class: inhibitors; AID 1671188, 2021; Alanine aminotransferase 2 (Homo sapiens), Q8TD30; also: nearly all actives have a fitted effect of over 60% in size
Target sequence (Q8TD30 whole entry, looked up): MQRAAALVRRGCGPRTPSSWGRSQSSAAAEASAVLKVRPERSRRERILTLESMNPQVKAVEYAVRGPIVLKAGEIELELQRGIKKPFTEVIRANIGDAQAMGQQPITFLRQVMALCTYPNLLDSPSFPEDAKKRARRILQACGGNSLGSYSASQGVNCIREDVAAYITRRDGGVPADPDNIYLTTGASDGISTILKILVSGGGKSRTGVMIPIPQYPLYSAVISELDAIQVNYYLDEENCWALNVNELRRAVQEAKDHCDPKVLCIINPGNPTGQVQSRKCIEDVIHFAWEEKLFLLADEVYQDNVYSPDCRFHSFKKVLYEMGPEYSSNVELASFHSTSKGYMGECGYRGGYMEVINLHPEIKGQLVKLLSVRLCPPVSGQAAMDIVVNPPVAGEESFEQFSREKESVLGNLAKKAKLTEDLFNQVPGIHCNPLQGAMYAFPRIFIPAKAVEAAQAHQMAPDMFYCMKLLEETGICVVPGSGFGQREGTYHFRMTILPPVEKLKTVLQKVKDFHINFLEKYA
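Recombinant GPT2 (10ng/uL) with 250uM a-KG and 2mM L-alanine, 30 min at room temperature, in HEPES pH 7.5 buffer. Pyruvate detected by pyruvate oxidase/HRP/Amplex Red fluorescence after 30 min in the dark; AOA (50uM) as positive control.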
HEK293 tox: Cytotoxic Profiling in HEK 293 Cell Line of Diverse Libraries Using Quantitative High-Throughput Screening; hit rate 6.6% among 94,000; Potency, µM (doses to about 115 µM), inactives show at the top dose activity change, negative = cytotoxicity, actives largely listed as inhibitors; HEK 293 viability, ATP luminescence (CellTiter-Glo), 48-72 h; also: nearly all actives have a fitted effect of over 60% in size
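Luminescence from cellular ATP, measured with CellTiter-Glo, indicates HEK 293 viability. Cells plated at 250 cells/well are treated with compound for 48 or 72 hr at 37 degree Celsius before reagent addition.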
3T3 cytotox: Cytotoxic Profiling in NIH 3T3 Cell Line of Diverse Libraries Using Quantitative High-Throughput Screening. NIH 3T3 viability, CellTiter-Glo ATP luminescence, 48-72 h. Potency, µM (titrated, usually from 96.7 µM), for inactives: top-dose activity change, negative = cytotoxicity, actives largely listed as inhibitors. hit rate 4.3% among 94,000. AID 1345082, 2018; also: nearly all actives have a fitted effect of over 55% in size
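Luminescent ATP readout (CellTiter-Glo, 10 min RT) after 48 or 72 hr compound exposure of NIH 3T3 cells seeded at 400 cells/well in 1536-well format; quantitative HTS.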
Numbers without * were called inactive; i = inactive; ? = inconclusive; / = no result given; ! = repeats disagree; [ ] = remark or other dose. Unless noted, calls follow the shape of the dose curve; as a rule, active = well fitted curve in the direction sought with a large enough effect; inconclusive = small, poorly fitted or top-dose-only effect, or another doubt; inactive = no such curve, though single readings can be large; an effect the other way counts as inactive or inconclusive. % is scaled to controls: 0 for no effect and ±100 for the full control effect; potency is read from the fitted curve at half-maximal effect.

SMILES | FLuc inh | hNpr1 antagonist | GPT2 inh | HEK293 tox | 3T3 cytotox
COc1cccc(CC(=O)N2CCC3(CC2)C(OC)C(=O)N3CC2CC2)c1 (centres undefined) | / | / | 3% | -4% | -6%
O=C(NC1CCN(Cc2cccc(-c3ccc(F)cc3F)c2)CC1)c1ccncc1 | / | / | / | 32µM* | ?
Cc1ccc(Nc2ccnc(N3CCC(NC(=O)c4ccccc4F)CC3)n2)cc1 | / | / | i | 50µM* | ?
CN(C(=O)c1cc2ccccc2oc1=O)C1CCCN(CCCc2ccccc2)C1 (centres undefined) | i | 0% | i | ? | 40µM*
Cc1ccc(-c2cnc([C@@H]3COCCN3CC3CC3)[nH]2)cc1 | i | 3%[70.6 µM] | i | 63µM* | -19%[174 µM]
CC1CCCN(C(=O)c2cc(-c3ccc(C(F)(F)F)cc3)nc3c2cnn3C)C1 (centres undefined) | / | / | / | 45µM* | ?
COc1ccc(Cn2c3c(c(=O)n2Cc2ccccc2)CCN(C(=O)CCc2cccnc2)C3)cc1 | i | 4% | -18% | i | 6.3µM*
Clc1ccccc1C1(c2ccnc(NC3CCC3)n2)CCNCC1 | i | -21% | -34% | 35µM* | 28µM*
O=C1NCCCCCCN(C(=O)CCC2CCCC2)[C@H]2C[C@H](c3nc(Cc4ccccc4)no3)C[C@@H]12 | i | -8% | i | 32µM* | ?
O=C(C1CN(c2ccccc2)C(=O)N1)N1CCN(Cc2ccccc2)CC1 (centres undefined) | i | -4% | i | 45µM* | ?
Nc1nc2ccc(OC(F)(F)F)cc2s1 | / | / | -12% | / | /
COc1ccc(-c2cn3c(n2)CO[C@@H](CNC(=O)C2CCCC2)C3)cc1 | 28µM* | -4%[70.6 µM] | -3%[88.5 µM] | -17%[172 µM] | -6%[138 µM]
O=C(Nc1nn(Cc2ccccc2)c2cccc(N3CCOCC3)c12)C1CCC1 | i | 4% | i[11.5 µM] | ? | -20%
O=C(Cc1cccc(Cl)c1)NC1CCN(C(=O)c2ccc(-c3cncnc3)cc2)CC1 | / | / | -18% | -28% | -26%
Cc1nn2c(c1-c1ccccc1[S+](C)(=O)[O-])N(C(=O)c1ccccc1)CCC2 | i | 0%[70.6 µM] | 2%[88.5 µM] | -17%[172 µM] | ?
COc1ncccc1-c1nc2cc(C(=O)Nc3cccc(Cl)c3)ccc2o1 | / | / | 4% | 13µM* | -32%
O=C(c1ccc(Cl)cc1)N1CCOC(CN(C(=O)c2ccc(F)cc2)C2CCCC2)C1 (centres undefined) | i | -17% | i | 45µM* | ?
Cc1ccc(NC(=O)c2cc(-c3ccc[nH]3)n[nH]2)cc1C | 7.9µM* | 3% | i | 2% | 1%
Cn1nnnc1C1CCCN(C(=O)COc2ccccc2)C1 (centres undefined) | / | / | i | -4% | -14%
CC(C)N1C(=O)C(CC(=O)Nc2cccc(OC(F)(F)F)c2)=C2CCCCC21 (centres undefined) | i | 0% | i | ? | ?
O=C1Cc2c(-c3cccc(CO)c3)n[nH]c2CN1c1ccccc1 | i | 8%[70.6 µM] | -3%[88.5 µM] | -10%[172 µM] | ?
O=C(NCc1ccccc1)Nc1cccc(-c2nnc3n2CCCC3)c1 | i | -3% | i | ? | -14%
O=C(NCCCc1ccccn1)c1ccc2nc(-c3ccc(F)cc3)cn2c1 | ? | -13% | 2% | 45µM* | ?
CC1=Nc2cc(C(=O)NCCCN(C)C)ccc2Sc2ccc(Cl)cc21 | i | -12% | i | 25µM* | 22µM*
CC(C)CNC(=O)c1cn2cc(-c3ccc(C(F)(F)F)cc3)sc2n1 | / | / | -11% | ? | ?
SMILES | FLuc inh | hNpr1 antagonist | GPT2 inh | HEK293 tox | 3T3 cytotox
COc1ccc(Nc2ccnc(N3CCN(C(=O)Nc4ccc(Cl)cc4)CC3)n2)cc1 | / | / | i | ? | -22%
COc1ccc(F)cc1-c1ccc(CN2CCCCC2C(=O)NCc2cccnc2)cc1 (centres undefined) | / | / | / | 50µM* | ?
COc1ccccc1NC(=O)N1CCc2cc(OC)c(OC)cc2C1CNC(=O)c1ccco1 (centres undefined) | i | -11% | i | -36% | -23%
Nc1ncnc2c1ncn2[C@@H]1O[C@H](CO)[C@@H](O)[C@H]1O | / | / | -2% | / | /
Cc1ccc(C2Cn3nnc(C(=O)N4CCN(C(=O)c5ccc(Cl)cc5)CC4)c3CO2)cc1 (centres undefined) | i | -4% | 3% | -6% | -7%
O=C1Nc2ccc(-c3cccc(C(F)(F)F)c3)cc2C(=O)N2CCN(C(=O)c3cccc(F)c3)C[C@H]12 | ? | -4% | -4% | 32µM* | ?
COc1cc(NC(=O)c2ccc3c(c2)N(C)C2CCCCN2C3=O)cc(OC)c1OC (centres undefined) | i | -15% | i | ? | 32µM*
NCCc1cccc(CN2CCCC(COc3ccccc3F)C2)c1 (centres undefined) | i | -1% | i | ? | 35µM*
O=C1c2c(nc(CNCc3ccc4c(c3)OCO4)n2Cc2ccccc2)NCCN1CCOc1ccccc1 | i | -14% | -17% | ? | 40µM*
COc1ccc(Cl)cc1NC(=O)CC1CCCN(c2cnn(C)c(=O)c2)C1 (centres undefined) | i | -14% | i | -18% | ?
Fc1ccc(-c2cc(CC3(NCc4ccc5c(c4)OCO5)COC3)no2)cc1 | i | -10%[70.6 µM] | -4%[88.5 µM] | ? | ?
Cc1ccc(C(=O)NC[C@@H]2CC[C@H]3C[C@@H]2C3(C)C)cc1 | i | 6%[70.6 µM] | i | ? | ?
CCc1nc(NCCc2cc(OC)cc(OC)c2)c2cnn(C)c2n1 | i | 2% | 2% | ? | ?
O=C(Nc1cc(F)cc(F)c1)C1CCN(C(=O)c2ncn3c2COC(c2ccc(F)cc2)C3)CC1 (centres undefined) | 35µM* | ? | i | ? | ?
CN(Cc1nc2ccc(F)cc2[nH]1)c1cc(C2CC(O)C2)ncn1 (centres undefined) | i | 7% | -11% | -3% | -28%
COc1cc(CNC(=O)c2ccc3c(c2)NC(C)(CNc2ccccc2)CO3)cc(OC)c1 (centres undefined) | i | 1% | 3% | 35µM* | ?
FC(F)(F)c1cccc(C2=NOC3(CCCN(Cc4cccs4)C3)C2)c1 (centres undefined) | i | -9% | -9% | ? | 35µM*
COc1cccc(Nc2ncc3c(n2)C(C)(C(=O)NCc2ccc4c(c2)OCO4)CC3)c1 (centres undefined) | i | ? | 4%[88.5 µM] | 32µM* | ?
COc1ccc(-c2nc(C(C)C)nc3c2CCN(C(=O)c2ccc(C)cc2)CC3)cc1 | i | 5% | i | ? | ?
COc1cccc(-c2c(C(=O)NCC(F)(F)F)nc3sccn23)c1 | / | / | i | 0% | -15%

Bioassay records (PubChem BioAssay)
